Data as given in PubChem BioAssay (EPA / NIEHS).
Calls of active or inactive are those of the source. Rule for the calls: active = hit-call score of the fitted dose curve at least 0.9, where 1 is the maximum; inactive = score below 0.9.

What was measured:
[1] = ATG_CRE_CIS: Attagene CIS-FACTORIAL HepG2 Assay for human cAMP Responsive Element (CRE) binding protein 3 (AID 2282926); conditions: HepG2 CRE cis-reporter, Attagene multiplexed mRNA; actives raise or lower the signal
Method in brief: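 Liver-derived HepG2, transfected with a CRE-containing reporter panel, exposed 24 h; transcript levels sized and quantified by capillary electrophoresis of labelled amplicons; signal changes either way referenced to vehicle.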

[2] = molecular target: CCAAT/enhancer-binding protein beta (Homo sapiens) (UniProt P17676); experiment: ATG_C_EBP_CIS: Attagene CIS-FACTORIAL HepG2 Assay for human CCAAT/Enhancer Binding Protein (C/EBP) beta (AID 2282927); conditions: HepG2 Attagene cis-factorial transcription factor reporter; actives raise or lower the signal
Method in brief: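 Transiently transfected HepG2 (MRTU library, endogenous TF-driven promoters); 24 h dosing; total RNA → oligo(dT) RT → PCR → 6-FAM primer extension → HpaI digest → CE; fit bidirectionally vs DMSO.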

[3] = ATG_CMV_CIS: Attagene CIS-FACTORIAL HepG2 Assay for human CMV (Internal Marker) (AID 2282928); conditions: HepG2 CMV promoter reporter, transcription factor profiling; actives raise or lower the signal;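 note: endpoint acts as a background internal control marker rather than a target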
Method in brief: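 Reporter transcripts from transfected HepG2 cells are isolated after 24 h of chemical dosing, reverse-transcribed and amplified. Fragments labeled with 6-FAM are cut with HpaI and quantified by capillary electrophoresis; DMSO defines baseline.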

[4] = ATG_DR4_LXR_CIS: Attagene CIS-FACTORIAL HepG2 Assay for human Liver X Receptor (LXR), DR4 submotif (AID 2282929); conditions: HepG2 Attagene DR4 cis-reporter, mRNA transcription; actives raise or lower the signal
Method in brief: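 The endpoint is DR4-element-driven reporter transcripts after 24 h chemical exposure of transfected HepG2 cells. These were measured via RT-PCR and capillary electrophoresis, and gain or loss of signal was fitted relative to DMSO controls.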

[5] = molecular target: Aryl hydrocarbon receptor (Homo sapiens) (UniProt P35869); experiment: ATG_Ahr_CIS: Attagene CIS-FACTORIAL HepG2 Assay for human Aryl Hydrocarbon Receptor (Ahr) (AID 2282930); conditions: HepG2 AhR cis-factorial reporter transcription; actives raise or lower the signal
Method in brief: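 Read-out: reporter mRNA quantified by RT-PCR with fluorescent primer extension and capillary electrophoresis. Human HepG2 liver cells carried transfected cis-promoter reporter units and were exposed to chemical for 24 h; gain or loss fitted relative to DMSO.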

[6] = ATG_AP_1_CIS: Attagene CIS-FACTORIAL HepG2 Assay for human Activator Protein 1 (AP-1) (AID 2282931); conditions: HepG2 Attagene cis-factorial AP-1 reporter mRNA; actives raise or lower the signal
Method in brief: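 Readout is reporter transcript level from endogenous transcription factor activity, quantified by RT-PCR with fluorescent primer extension and capillary electrophoresis. Transiently transfected HepG2 cells, 24 h exposure. Curves fitted both directions versus DMSO.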

[7] = ATG_AP_2_CIS: Attagene CIS-FACTORIAL HepG2 Assay for human Activator Protein 2 (AP-2) (AID 2282932); conditions: HepG2 AP-2 cis-reporter, Attagene transcription factor profiling; actives raise or lower the signal
Method in brief: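 Liver-derived HepG2 line, cis-reporter system measuring endogenous factors; 24 h dosing; reporter mRNA detected by fluorescent RT-PCR and capillary electrophoresis.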

[8] = ATG_BRE_CIS: Attagene CIS-FACTORIAL HepG2 Assay for human Bone Morphogenetic Protein (BMP) Response Element (BRE) (AID 2282933); conditions: HepG2 BMP response element reporter, Attagene transcription factor profiling; actives raise or lower the signal
Method in brief: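 Multiplexed cis-reporter assay, HepG2, 24 h exposure. mRNA from reporter units quantified via RT-PCR/CE; DMSO baseline; bidirectional curve fit.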

[9] = molecular target: Transcription factor E2F1 (Homo sapiens) (UniProt Q01094); experiment: ATG_E2F_CIS: Attagene CIS-FACTORIAL HepG2 Assay for human E2F Transcription Factor 1 (AID 2282935); conditions: HepG2 Attagene cis-reporter, E2F reporter RNA transcripts; actives raise or lower the signal
Method in brief: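 Liver-derived HepG2 cells expressing transfected promoter-driven reporter units received test chemical for 24 hours. Signal gains or losses were fitted bidirectionally against DMSO.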

[10] = ATG_E_Box_CIS: Attagene CIS-FACTORIAL HepG2 Assay for human Enhancer Box (E-box) (AID 2282936); conditions: HepG2 E-box cis-reporter transcription, actives raise or lower the signal
Method in brief: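 In this cell-based setup, HepG2 cells bearing transfected promoter-driven reporter units were exposed to chemicals for 24 h; reporter transcripts were amplified, 6-FAM-labelled, cut with HpaI and sized by capillary electrophoresis.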

[11] = ATG_M_61_CIS: Attagene CIS-FACTORIAL HepG2 Assay for M61 Transcription Factor (Internal Marker) (AID 2282937); conditions: HepG2 Attagene CIS-FACTORIAL M61 internal marker reporter; actives raise or lower the signal
Method in brief: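 Readout is reporter mRNA by RT-PCR, fluorescent primer extension and capillary electrophoresis, with gain or loss fitted relative to DMSO. Transfected HepG2 cells carrying endogenous-TF-driven cis reporters were exposed to chemicals for 24 hours.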

[12] = ATG_EGR_CIS: Attagene CIS-FACTORIAL HepG2 Assay for human Early Growth Response 1 (EGR1) (AID 2282938); conditions: HepG2 Attagene CIS-FACTORIAL EGR reporter mRNA; actives raise or lower the signal
Method in brief: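 After 24 h compound exposure, RNA from reporter-transfected HepG2 cells was reverse-transcribed, PCR-amplified, fluorescently labelled and resolved by capillary electrophoresis. EGR1 reporter transcript changes, up or down, were fitted against DMSO, reflecting endogenous transcription-factor activity.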

[13] = ATG_M_19_CIS: Attagene CIS-FACTORIAL HepG2 Assay for M19 Transcription Factor (Internal Marker) (AID 2282939); conditions: HepG2 Attagene CIS-FACTORIAL M19 internal marker reporter; actives raise or lower the signal
Method in brief: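 Signals come from fluorescence of labelled reporter-specific PCR fragments resolved by capillary electrophoresis, following 24 h treatment of HepG2 cells transfected with cis-promoter reporter units; activity was fitted in both directions relative to DMSO.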

[14] = ATG_Ets_CIS: Attagene CIS-FACTORIAL HepG2 Assay for human Erythroblast Transformation Specific (ETS) (AID 2282941); conditions: HepG2 ETS cis-reporter transcription, actives raise or lower the signal
Method in brief: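 Bidirectional fit versus DMSO of reporter mRNA signal, detected by RT-PCR and capillary electrophoresis in HepG2 cells transiently transfected with cis-element reporters and dosed 24 h.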

[15] = molecular target: Hepatocyte nuclear factor 3-beta (Homo sapiens) (UniProt Q9Y261); experiment: ATG_FoxA2_CIS: Attagene CIS-FACTORIAL HepG2 Assay for human Forkhead box A2 (FOXA2) (AID 2282942); conditions: HepG2 cis-reporter transcription factor activity, 24 h; actives raise or lower the signal
Method in brief: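 Endogenous transcription factor activity is captured via cis-element-driven reporter transcripts in transfected HepG2. Total RNA taken at 24 h post-dosing; labelled RT-PCR products resolved by capillary electrophoresis. Gain or loss fitted versus DMSO.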

[16] = ATG_FoxO_CIS: Attagene CIS-FACTORIAL HepG2 Assay for human Forkhead box O (FoxO) (AID 2282943); conditions: HepG2 Attagene cis-reporter, FoxO element, mRNA; actives raise or lower the signal
Method in brief: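 Read-out: fluorescence of 6-FAM-labelled reporter cDNA fragments resolved by capillary electrophoresis. Transiently transfected HepG2 cells were dosed for 24 h; activity fitted in both directions relative to DMSO controls.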

[17] = ATG_GATA_CIS: Attagene CIS-FACTORIAL HepG2 Assay for human GATA Binding Protein (AID 2282944); conditions: HepG2 GATA cis-element reporter, Attagene multiplex mRNA; actives raise or lower the signal
Method in brief: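 After transfecting HepG2 cells with multiple cis-regulated reporter units, chemicals are dosed for 24 h; isolated RNA undergoes RT-PCR and fluorescent labeling before capillary electrophoresis, with activity expressed against DMSO.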

[18] = ATG_GLI_CIS: Attagene CIS-FACTORIAL HepG2 Assay for human Zinc Finger Protein GLI1 (AID 2282945); conditions: HepG2, Attagene cis-factorial reporter mRNA, GLI element; actives raise or lower the signal
Method in brief: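 Transiently transfected HepG2 cells report endogenous transcription factor activity via cis-element-driven reporter units. After 24 h compound exposure, reporter mRNA was measured by RT-PCR with capillary electrophoresis; bidirectional fitting against DMSO baseline.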

[19] = molecular target: Retinoic acid receptor alpha (Homo sapiens) (UniProt P10276); experiment: ATG_DR5_RAR_CIS: Attagene CIS-FACTORIAL HepG2 Assay for human Retinoic Acid Receptor Alpha (RARE), DR5 submotif (AID 2282934); conditions: HepG2 Attagene cis-factorial RARE DR5 reporter, mRNA; actives raise or lower the signal;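 for AC50: reporter responds to endogenous RAR alpha beta and gamma in HepG2 not RARA alone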
Method in brief: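 Read-out: DR5-driven reporter transcript measured by RT-PCR, 6-FAM primer extension, HpaI digest and capillary electrophoresis. Human HepG2 liver cells carry transiently transfected cis-element reporter constructs; dosing lasts 24 h. Gain or loss of signal fitted against DMSO baseline.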

[20] = ATG_ERE_CIS: Attagene CIS-FACTORIAL HepG2 Assay for Estrogen Response Element (ERE) (AID 2282940); conditions: HepG2 ERE cis-reporter, Attagene RNA transcript; actives raise or lower the signal
Method in brief: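 Fluorescence of capillary-separated, FAM-labelled reporter cDNA fragments indicates reporter mRNA levels in HepG2 cells exposed to chemicals for 24 h. Transient transfection with cis-regulated units; data fitted in both directions against DMSO.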

Measured: AC50

Hepatocyte nuclear factor 3-beta (Homo sapiens), sequence (Q9Y261 whole entry, looked up): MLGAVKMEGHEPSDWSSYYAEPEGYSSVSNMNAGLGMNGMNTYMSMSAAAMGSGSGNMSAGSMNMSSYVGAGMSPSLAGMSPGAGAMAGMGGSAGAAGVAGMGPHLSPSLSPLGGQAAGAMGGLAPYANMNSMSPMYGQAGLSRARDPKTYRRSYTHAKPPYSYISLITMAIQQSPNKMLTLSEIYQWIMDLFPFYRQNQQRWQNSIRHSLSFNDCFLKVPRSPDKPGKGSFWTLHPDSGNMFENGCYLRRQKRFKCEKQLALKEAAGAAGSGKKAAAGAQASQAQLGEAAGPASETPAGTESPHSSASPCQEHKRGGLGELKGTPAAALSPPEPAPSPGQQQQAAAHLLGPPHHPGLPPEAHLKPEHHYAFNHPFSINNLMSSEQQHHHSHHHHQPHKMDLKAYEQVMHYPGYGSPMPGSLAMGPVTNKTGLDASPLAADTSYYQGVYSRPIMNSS
Aryl hydrocarbon receptor (Homo sapiens), sequence (P35869 whole entry, looked up): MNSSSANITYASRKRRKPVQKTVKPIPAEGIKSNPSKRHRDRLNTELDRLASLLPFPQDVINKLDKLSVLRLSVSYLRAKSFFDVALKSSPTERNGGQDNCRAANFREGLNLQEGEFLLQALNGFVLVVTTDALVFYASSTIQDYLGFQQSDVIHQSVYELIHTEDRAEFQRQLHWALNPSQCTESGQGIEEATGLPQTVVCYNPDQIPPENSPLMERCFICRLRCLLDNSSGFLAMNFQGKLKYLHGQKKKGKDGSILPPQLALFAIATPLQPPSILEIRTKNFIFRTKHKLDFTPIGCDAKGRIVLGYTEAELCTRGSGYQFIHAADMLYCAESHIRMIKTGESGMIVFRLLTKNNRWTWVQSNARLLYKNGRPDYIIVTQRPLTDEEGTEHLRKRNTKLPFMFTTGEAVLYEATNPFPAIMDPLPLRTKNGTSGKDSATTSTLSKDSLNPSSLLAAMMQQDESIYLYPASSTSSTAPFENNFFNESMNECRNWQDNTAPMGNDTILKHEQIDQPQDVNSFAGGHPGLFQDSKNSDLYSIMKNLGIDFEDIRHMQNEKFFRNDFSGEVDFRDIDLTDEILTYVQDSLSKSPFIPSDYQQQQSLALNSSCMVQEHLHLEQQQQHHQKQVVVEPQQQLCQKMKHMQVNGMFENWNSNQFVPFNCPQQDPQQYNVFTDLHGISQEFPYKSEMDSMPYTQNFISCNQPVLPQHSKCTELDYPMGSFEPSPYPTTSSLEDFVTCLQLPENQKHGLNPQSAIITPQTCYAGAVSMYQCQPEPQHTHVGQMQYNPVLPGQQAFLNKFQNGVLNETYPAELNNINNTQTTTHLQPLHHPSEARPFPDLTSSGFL
Retinoic acid receptor alpha (Homo sapiens), sequence (P10276 whole entry, looked up): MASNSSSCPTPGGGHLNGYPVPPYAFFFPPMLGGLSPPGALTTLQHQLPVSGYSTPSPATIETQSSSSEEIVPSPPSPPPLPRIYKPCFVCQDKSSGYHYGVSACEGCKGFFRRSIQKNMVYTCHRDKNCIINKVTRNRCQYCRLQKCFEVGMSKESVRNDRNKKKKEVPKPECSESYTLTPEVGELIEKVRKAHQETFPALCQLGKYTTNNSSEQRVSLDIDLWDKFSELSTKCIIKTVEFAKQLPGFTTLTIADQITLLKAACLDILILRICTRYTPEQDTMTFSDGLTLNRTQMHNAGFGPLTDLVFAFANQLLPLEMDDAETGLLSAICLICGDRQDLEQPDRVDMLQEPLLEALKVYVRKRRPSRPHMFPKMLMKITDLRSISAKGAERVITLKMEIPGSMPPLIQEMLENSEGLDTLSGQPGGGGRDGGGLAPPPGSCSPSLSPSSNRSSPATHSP
CCAAT/enhancer-binding protein beta (Homo sapiens), sequence (P17676 whole entry, looked up): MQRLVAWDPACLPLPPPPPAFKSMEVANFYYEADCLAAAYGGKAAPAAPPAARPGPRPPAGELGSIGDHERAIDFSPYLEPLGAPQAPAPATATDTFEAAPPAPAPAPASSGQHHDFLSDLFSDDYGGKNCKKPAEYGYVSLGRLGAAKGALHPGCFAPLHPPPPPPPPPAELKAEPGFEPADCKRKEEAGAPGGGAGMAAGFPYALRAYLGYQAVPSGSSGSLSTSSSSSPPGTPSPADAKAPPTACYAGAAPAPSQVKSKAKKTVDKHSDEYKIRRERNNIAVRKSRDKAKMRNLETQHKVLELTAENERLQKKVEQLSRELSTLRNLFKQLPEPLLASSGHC
Transcription factor E2F1 (Homo sapiens), sequence (Q01094 whole entry, looked up): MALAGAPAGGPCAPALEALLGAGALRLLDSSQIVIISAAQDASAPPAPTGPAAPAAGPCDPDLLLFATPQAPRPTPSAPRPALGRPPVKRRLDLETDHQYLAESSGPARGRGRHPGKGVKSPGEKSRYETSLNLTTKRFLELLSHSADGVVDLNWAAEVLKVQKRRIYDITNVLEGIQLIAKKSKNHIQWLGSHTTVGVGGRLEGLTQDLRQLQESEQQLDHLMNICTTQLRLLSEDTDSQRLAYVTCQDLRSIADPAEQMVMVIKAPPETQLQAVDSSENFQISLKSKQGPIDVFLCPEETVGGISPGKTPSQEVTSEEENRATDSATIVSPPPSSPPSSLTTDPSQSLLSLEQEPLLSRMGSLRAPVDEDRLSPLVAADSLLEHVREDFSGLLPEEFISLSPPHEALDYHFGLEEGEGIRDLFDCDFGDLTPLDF

CC(C)=CCC/C(C)=C\CO
inactive: [1] | [2] | [3] | [4] | [5] | [6] | [7] | [8] | [9] | [10] | [11] | [12] | [13] | [14] | [15] | [16] | [17] | [18]

O=C(NS(=O)(=O)/C=C/c1ccccc1)c1ccc(F)cc1Cl
inactive: [1] | [2] | [3] | [4] | [5] | [6] | [7] | [8] | [19] | [10] | [12] | [20] | [14] | [15] | [16] | [17] | [18]

COc1cccc(-c2ccc(/C=C\CN3CCCCCC3)cc2Cl)c1
inactive: [1] | [2] | [3] | [4] | [5] | [7] | [9] | [10] | [12] | [20] | [14] | [15] | [16] | [17] | [18]
active: [6] 16.2 µM | [8] 17.4 µM

CC(C)=CCC/C(C)=C/CO
inactive: [1] | [2] | [3] | [4] | [5] | [6] | [7] | [8] | [10] | [12] | [14] | [15] | [16] | [17] | [18]

CC(C)CCCCCCCOC(=O)CCCCC(=O)OCCCCCCCC(C)C
inactive: [1] | [2] | [3] | [4] | [6] | [7] | [8] | [10] | [12] | [13] | [14] | [15] | [16] | [17] | [18]
active: [5] 64.9 µM | [19] 18 µM

CC(C)CC(C)(O)C#CC(C)(O)CC(C)C (stereo not drawn)
inactive: [1] | [2] | [3] | [4] | [5] | [6] | [7] | [8] | [19] | [10] | [12] | [13] | [14] | [15] | [16] | [17] | [18]

O=C(O)c1cc(N=Nc2ccc(S(=O)(=O)Nc3ccccn3)cc2)ccc1O
inactive: [1] | [2] | [3] | [4] | [5] | [6] | [7] | [8] | [19] | [10] | [12] | [14] | [15] | [16] | [17] | [18]

COC(=O)c1c(Cl)c(Cl)c(C(=O)OC)c(Cl)c1Cl
inactive: [1] | [2] | [3] | [4] | [5] | [6] | [7] | [8] | [9] | [10] | [12] | [13] | [20] | [14] | [15] | [16] | [17] | [18]

Cc1[nH]cnc1C[C@H]1CCc2c(C)c3ccccc3n2C1=O
active: [1] 29.7 µM | [4] 42.1 µM | [8] 29.7 µM | [12] 29.7 µM
inactive: [2] | [3] | [5] | [6] | [7] | [19] | [10] | [14] | [15] | [16] | [17] | [18]

Cn1cnc([N+](=O)[O-])c1Sc1ncnc2nc[nH]c12
inactive: [1] | [2] | [4] | [5] | [7] | [8] | [19] | [10] | [12] | [14] | [15] | [16] | [17] | [18]
active: [3] 35.3 µM | [6] 28.1 µM | [20] 29 µM
